Assay outcomes deposited in PubChem BioAssay by National Center for Advancing Translational Sciences (NCATS).
The list is not random: actives were taken first. Their share in the collection is about 7.4%.
SMN2 splice enh: increases expression of the SMN2 splice variant. Potency, µM (highest dose often 46.1 µM), inactives show at the highest dose activity change, positive = activation, most hits filed as activators. HEK293 SMN2-luciferase splicing reporter, luminescence, 30-36 h. 210,000 compounds, 2.8% hits. AID 1458; note: % of control where 0% means no effect; nearly all actives have a fitted effect of over 55% in size
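HEK293 cells carry an SMN2 […]–luciferase reporter in which exon 7 inclusion puts luciferase in frame. Cells were plated 10-12 h before compound addition, then incubated 30-36 h at 37C. ONE-Glo luminescence was read; sodium butyrate at 4.5 mM final served as control.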
Rab9 prom act: Rab9 promoter activation; Huh7 Rab9 promoter-luciferase reporter, luminescence, 24 h; Potency, µM (series often up to 9.22 µM), without a hit: at the top dose activation, negative = inhibition, usual class: activators; 320,000 compounds, 2.8% hits; AID 485297; note: % of control where 0% means no effect; nearly all actives have a fitted effect of over 60% in size
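Measured in stably transfected Huh7 cells bearing a Rab9 promoter–luciferase construct: 24 h compound treatment at 37 °C, followed by luminescence detection.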
FLuc modulator: inhibits or activates purified firefly luciferase, miR-21 counter-screen; P08659; purified FLuc, Km substrates, luminescence inhibition; Potency, µM (titrated, usually from 57.5 µM), inactives show at the top dose activity change, negative = inhibition, usual class: inhibitors; 360,000 compounds, 6.9% hits; AID 588342;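 note: plate controls were vehicle for no effect and reference inhibitor for full effect; nearly all actives have a fitted effect of over 55% in size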
Target sequence (P08659 whole entry, looked up): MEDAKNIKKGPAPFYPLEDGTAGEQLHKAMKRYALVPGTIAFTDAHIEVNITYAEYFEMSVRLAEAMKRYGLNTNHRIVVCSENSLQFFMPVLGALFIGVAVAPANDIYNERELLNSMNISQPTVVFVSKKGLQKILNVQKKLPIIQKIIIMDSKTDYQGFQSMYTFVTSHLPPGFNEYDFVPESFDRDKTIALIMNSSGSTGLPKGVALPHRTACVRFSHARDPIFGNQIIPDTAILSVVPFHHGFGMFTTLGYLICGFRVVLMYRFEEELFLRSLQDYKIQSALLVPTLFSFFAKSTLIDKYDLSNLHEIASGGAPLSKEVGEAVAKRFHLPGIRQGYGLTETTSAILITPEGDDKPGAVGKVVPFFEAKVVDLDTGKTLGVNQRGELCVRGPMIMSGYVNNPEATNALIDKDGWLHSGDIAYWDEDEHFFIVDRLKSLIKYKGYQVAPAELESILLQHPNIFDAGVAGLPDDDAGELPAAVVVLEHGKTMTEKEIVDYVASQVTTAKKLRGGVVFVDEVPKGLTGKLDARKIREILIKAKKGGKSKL
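Purified P. pyralis luciferase (10nM final) with 10uM D-luciferin and 10uM ATP (Km levels) in 50mM Tris acetate pH 7.5, 10mM Mg acetate, 0.01% Tween-20, 0.05% BSA; qHTS 6-point titration, ~60 µM downward; luminescence read.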
ELG1 genotox: induces genotoxicity in HEK293T cells with luciferase-tagged ELG1; Potency, µM (top dose mostly 46 µM), without a hit: top-dose activity change, positive = activation, most hits filed as activators; AID 504466; 330,000 compounds, 1.3% hits; HEK293T ELG1-luciferase reporter, luminescence, 16 h; note: % of control where 0% means no effect; nearly all actives have a fitted effect of over 60% in size
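DMSO vehicle served as control against compound-treated ELG1-luciferase HEK293T cells; exposure lasted 16 hr at 37 °C and 5% CO2, followed by ONE-Glo luminescence detection after 30 min.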
p53 reactivator: mutant p53 re-activation in reporter cells; AID 504706; 320,000 compounds, 0.063% hits; H1299 p53-A138V BP100-luciferase reporter, luminescence, 24 h; Potency, µM (series often up to 92.2 µM), without a hit: top-dose activity change, positive = activation, usual class: activators; note: % of control where 0% means no effect; nearly all actives have a fitted effect of over 45% in size
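p53-null H1299 cells stably carrying temperature-sensitive p53-A138V and a BP100-luciferase reporter were pinned with compounds (4-point, 1:5 series) and held 24 hrs at 37 deg C. Luminescence was read 10 min after detection reagent.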
NPC1 prom act: activators of NPC1 promoter; Huh7 NPC1 promoter luciferase reporter, 24 h; Potency, µM (series often up to 9.22 µM), for the others: at the highest dose activation, usual class: activators; 320,000 compounds, 2.4% hits; note: % of control where 0% means no effect; nearly all actives have a fitted effect of over 60% in size
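Stable NPC1-promoter luciferase Huh7 line; cpd (DMSO) 24 h, 37 °C, 5% CO2; Amplite luciferase reagent 10 min RT; luminescence readout. qHTS format.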
* hit, by the source's call; ? = inconclusive; . = no result given; [ ] = dose if it differs, or a comment. Calls come from the whole dose curve; as a rule, active = well fitted curve in the direction sought with a large enough effect; inconclusive = small, poorly fitted or top-dose-only effect, or another doubt; inactive = no such curve, though single readings can be large; an effect the other way counts as inactive or inconclusive. Potency is the fitted concentration of half-maximal effect.

SMILES	SMN2 splice enh	Rab9 prom act	FLuc modulator	ELG1 genotox	p53 reactivator	NPC1 prom act
Cc1cc(C(=O)N/N=C/c2cccn2C)n[nH]1	?	?	?	13%	?	15%
CCn1cnc2cc(NCc3cccc(OC)c3O)ccc21	12%	-1%	12µM*	18µM*	26%	0%
COc1ccccc1NC(=O)CSc1nnc(C)s1	.	2%	-3%	0%	17%	4%
CCC(Sc1nc2ncccc2[nH]1)C(=O)Nc1cccc(OC)c1 (centres undefined)	.	.	3%	.	.	.
COc1cc(C(=O)Nc2ccc(-c3nc4cc(C)ccc4o3)c(O)c2)cc(OC)c1OC	-18%	-4%	1%	-9%	-4%	-4%
Cc1cc(C(=O)Nc2ccc3[nH]ccc3c2)no1	.	2.8µM*	11µM*	?	8%	2.2µM*
O=C(/C=C/c1ccc2c(c1)OCO2)Nc1nc2ccc(F)cc2s1	.	1.4µM*	?	?	5%	1.8µM*
CCOC(=O)Cc1csc(NC(=O)COc2ccc(C)c(C)c2)n1	.	30%	?	?	2%	16%
CN(C)c1ccc(/C=N/Nc2cccc(C(=O)O)c2)cc1	.	10µM*	0.076µM*	?	?	?
COC(=O)C1=NN(C(=O)c2ccc(Cl)cc2)C(O)(c2ccccc2)C1 (centres undefined)	-18%	2%	21µM*	1%	4%	-1%
Cc1ccc(OCC(=O)c2cc(C)n(-c3ccccc3)c2C)c([N+](=O)[O-])n1	-58%	-6%	19µM*	-4%	-11%	-3%
COc1ccc(Nc2nc3ccccc3c3nnc(C)n23)cc1Cl	0%	.	24µM*	.	.	.
CCC/C(=N\NC(=O)c1csc(C)c1C)c1cccs1	16µM*	3.2µM*	4.8µM*	10µM*	?	?
CNc1ncc(C(=O)c2ccc(Cl)cc2)s1	13µM*	2.8µM*	11µM*	?	6%	3.5µM*
Cc1ccc(C(=O)Nc2cc3nn(-c4ccccc4)nc3cc2Cl)c(C)c1	-2%	.	1%	.	.	.
CCn1nc(C(=O)OCC(=O)Nc2nc(-c3ccc(OC)cc3)cs2)c2ccccc2c1=O	10µM*	?	?	?	?	?
COc1ccccc1OC[C@H](O)COC(N)=O	-4%[20.6 µM]	.	.	.	.	.
O=C(Nc1ccc(/C=C/c2nc3ccccc3o2)cc1)c1cccc(C(F)(F)F)c1	.	?	?	?	?	28%
COc1ccc(NC(=O)Cn2c(=O)oc3cc(S(=O)(=O)N4CCCCCC4)ccc32)cc1OC	.	.	-15%	.	.	.
C=CCn1c(SCC(=O)Nc2ccc(-c3nc4ccc(C)cc4s3)cc2)nnc1-c1ccccc1	0.79µM*	0.5µM*	2.4µM*	?	?	?
Cc1ccc2nc(-c3ccccn3)oc2c1	7.1µM*	0.63µM*	1.9µM*	?	4%	1.6µM*
O=C(/C=C/c1ccc(OC2CSC2)cc1)c1ccccc1	13%	1.8µM*	0.54µM*	?	21%	3.5µM*
O=c1c2ccccc2c(/C=N/c2nnc(Cc3ccccc3)s2)c(O)n1-c1ccc(Cl)cn1	0%	2%	1.9µM*	-1%	-4%	-4%
O=C(Cn1ccc2cc(S(=O)(=O)N3CCCCCC3)ccc21)NCc1ccccc1Cl	.	.	-14%	.	.	.
N#CCCN/N=C(/Cc1nc2ccccc2[nH]1)c1cccc(Cl)c1	0.56µM*	19%	?	0%	15%	11%
SMILES	SMN2 splice enh	Rab9 prom act	FLuc modulator	ELG1 genotox	p53 reactivator	NPC1 prom act
CCOc1ccc(NC(=O)Cn2c(=O)n(Cc3ccc(C(=O)NCc4ccc5c(c4)OCO5)cc3)c(=O)c3ccccc32)cc1	-2%	.	-1%	.	.	.
N/C(=N\OC(=O)C1CCCCC1)c1ccncc1	.	-3%	?	10%	-2%	3%
CC(C)=CCCC1=CC[C@H](C(=O)O)[C@H](C(=O)O)C1	22%	.	.	.	.	.
COc1ccc(OC)c(NC(=O)Cn2cc(C(=O)c3ccc(Cl)cc3)c(=O)c3cc(OC)ccc32)c1	3%	.	1%	.	.	.
CC(C)c1nnc(NC(=O)C2CCN(C(=O)Nc3ccc(Cl)cc3)CC2)s1	.	2%	-18%	1%	1%	-4%
Cc1ccc(OCC(=O)Nc2cc3nn(-c4ccccc4)nc3cc2C)cc1	13%	.	1%	.	.	.
COc1ccc(C)cc1NC(=O)COC(=O)CCC(=O)c1cccs1	.	-2%	2%	1%	7%	-3%
COc1cccc(NC(=O)Nc2cccn(Cc3ccc(C)cc3)c2=O)c1	.	-32%	?	-7%	4%	-8%
CCN(C[C@H]1N[C@@](CC)(C(=O)OC)[C@H]2C(=O)N(Cc3ccccc3)C(=O)[C@@H]12)C(=O)c1ccc(F)cc1	.	.	.	-6%	4%	.
CCC(=O)n1nc(-c2ccc(OC)cc2)nc1SC	?	?	19µM*	?	?	27%
c1ccc(CNc2ncnc3c2cnn3Cc2ccccc2)cc1	11µM*	-7%	6%	1%	-5%	-23%
O=c1nc2n(c3ccccc13)Cc1ccccc1-2	12%	-2%	6%	-1%	-3%	-2%
O=C1CCC/C1=C/Nc1ccc2c(c1)OCO2	?	?	17µM*	8%	-13%	10%
O=C(NCCSc1ccccc1)c1ccc(CN2CCOCC2)cc1	.	2µM*	12µM*	?	9%	2µM*
C/C(=N\NC(=O)c1csc(C)c1C)c1ccc(Cl)s1	-3%	?	?	?	9%	?
N=c1oc2ccccc2cc1C(=O)Nc1cccc(F)c1	.	?	0.3µM*	?	?	3.2µM*
CN(C)/N=C/c1c(O)ccc2ccccc12	-33%	-3%	?	0%	4%	-2%
Cn1nnnc1SCc1ccc(C(=O)Nc2nccs2)cc1	11µM*	?	15µM*	?	19%	30%
CN1CCN(C(=O)C(=O)Nc2c3c(nn2-c2ccc(F)cc2)CSC3)CC1	.	.	5%	.	.	.
CCOC(=O)Cc1csc(NC(=O)COc2ccccc2)n1	4%	-5%	?	-1%	-1%	-4%
CC1CCCN(c2ncnc3c2cnn3-c2ccc(Cl)cc2)C1 (centres undefined)	.	-29%	0.095µM*	1%	-9%	-38%
COC(=O)c1ccc(C(=O)OC)c(NC(=O)Nc2ccc3c(c2)OCO3)c1	?	?	21µM*	15µM*	?	?
